Source: paper PMC8384837, “Expanding the binding specificity for RNA recognition by a PUF domain”

Assays:
Test in all cases: yeast three-hybrid, YBZ-1, SC-Leu-His + 0.5 mM 3-AT, 4 days
Conditions in all cases: tags: N-Gal4 AD-HA kept; label: inside an RPR1-promoter hybrid RNA with tandem MS2 sites; ssRNA
PUM1 PUF domain R8-KYK = PUM1 PUF domain R8-KYK (Homo sapiens, UniProt Q14671 828-1176, N1122K;Q1126K)
Procedure, shortened: (§1)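 Pumilio-1 PUF domain libraries, randomized (NNK) at the three base-contacting residues of each repeat, were co-expressed with matching RNA elements from a centromeric plasmid in strain YBZ-1 (LexA–MS2 coat fusion, HIS3 reporter). Transformants were plated on SC-Leu (input) and SC-Leu-His + 0.5 mM 3-AT (selection) for four days, and repeat regions were PCR-amplified and Illumina-sequenced. The interaction score is the log2 change in variant frequency from input to selection, with pseudocount 1 where absent.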

PUM1 PUF domain R5-PRS = PUM1 PUF domain R5-PRS (Homo sapiens, UniProt Q14671 828-1176, C1007P;Q1011S)
Procedure, shortened: as §1

PUM1 PUF domain R8-GHR = PUM1 PUF domain R8-GHR (Homo sapiens, UniProt Q14671 828-1176, N1122G;Y1123H;Q1126R)
Procedure, shortened: as §1

PUM1 PUF domain R8-RYW = PUM1 PUF domain R8-RYW (Homo sapiens, UniProt Q14671 828-1176, N1122R;Q1126W)
Procedure, shortened: as §1

PUM1 PUF domain R5-KYC = PUM1 PUF domain R5-KYC (Homo sapiens, UniProt Q14671 828-1176, C1007K;R1008Y;Q1011C)
Procedure, shortened: as §1

PUM1 PUF domain R5-KWA = PUM1 PUF domain R5-KWA (Homo sapiens, UniProt Q14671 828-1176, C1007K;R1008W;Q1011A)
Procedure, shortened: as §1

PUM1 PUF domain R5-MYC = PUM1 PUF domain R5-MYC (Homo sapiens, UniProt Q14671 828-1176, C1007M;R1008Y;Q1011C)
Procedure, shortened: as §1

PUM1 PUF domain R3-SNR = PUM1 PUF domain R3-SNR (Homo sapiens, UniProt Q14671 828-1176, C935S;R936N;Q939R)
Procedure, shortened: as §1

PUM1 PUF domain R1-KLC = PUM1 PUF domain R1-KLC (Homo sapiens, UniProt Q14671 828-1176, S863K;R864L;Q867C)
Procedure, shortened: as §1

PUM1 PUF domain R7-ENR = PUM1 PUF domain R7-ENR (Homo sapiens, UniProt Q14671 828-1176, S1079E;E1083R)
Procedure, shortened: as §1

**Q.** For “GGCUAGAACUAGUGGAUCCCCCGGCGCCCGGCGGCUCGAGCCCGGGUAAGUGUAAAUAGUCUGCAUGCCGCCGGGCGCCAUGCCUGCAGGUCGACUCUAGAAAACAUG”, which binding signal (PUM1 PUF domain R8-KYK) is on record?
**A.** The binding signal was 2.92 log2 enrichment (interaction score).

**Q.** What about the binding signal (PUM1 PUF domain R5-PRS) of the same sequence?
**A.** Its binding signal is 4.36 log2 enrichment (interaction score).

**Q.** What about the binding signal (PUM1 PUF domain R8-GHR) of the same sequence?
**A.** The binding signal was 1.48 log2 enrichment (interaction score).

**Q.** What about the binding signal (PUM1 PUF domain R8-RYW) of the same sequence?
**A.** The binding signal was 4.31 log2 enrichment (interaction score).

**Q.** What about the binding signal (PUM1 PUF domain R5-KYC) of the same sequence?
**A.** Its binding signal is 5.13 log2 enrichment (interaction score).

**Q.** With “GGCUAGAACUAGUGGAUCCCCCGGCGCCCGGCGGCUCGAGCCCGGGUAAGUGUGAAUAGUCUGCAUGCCGCCGGGCGCCAUGCCUGCAGGUCGACUCUAGAAAACAUG” as the sequence, how does the binding signal (PUM1 PUF domain R5-PRS) read?
**A.** The binding signal was 1.55 log2 enrichment (interaction score).

**Q.** What about the binding signal (PUM1 PUF domain R5-KWA) of the same sequence?
**A.** The binding signal was 2.43 log2 enrichment (interaction score).

**Q.** What about the binding signal (PUM1 PUF domain R5-MYC) of the same sequence?
**A.** The binding signal was 4.74 log2 enrichment (interaction score).

**Q.** Which binding signal (PUM1 PUF domain R3-SNR) does the source give for “GGCUAGAACUAGUGGAUCCCCCGGCGCCCGGCGGCUCGAGCCCGGGUAAGUGUAAUUAGUCUGCAUGCCGCCGGGCGCCAUGCCUGCAGGUCGACUCUAGAAAACAUG” here?
**A.** Its binding signal is 3.93 log2 enrichment (interaction score).

**Q.** For “GGCUAGAACUAGUGGAUCCCCCGGCGCCCGGCGGCUCGAGCCCGGGUAAGUGUAAGUAGUCUGCAUGCCGCCGGGCGCCAUGCCUGCAGGUCGACUCUAGAAAACAUG”, which binding signal (PUM1 PUF domain R3-SNR) is on record?
**A.** The binding signal was 0.8 log2 enrichment (interaction score).

**Q.** “GGCUAGAACUAGUGGAUCCCCCGGCGCCCGGCGGCUCGAGCCCGGGUAAGUGUUAAUAGUCUGCAUGCCGCCGGGCGCCAUGCCUGCAGGUCGACUCUAGAAAACAUG” was tested. Which binding signal (PUM1 PUF domain R5-MYC) did it give?
**A.** Its binding signal is 2.86 log2 enrichment (interaction score).

**Q.** And the binding signal (PUM1 PUF domain R5-KYC)?
**A.** The binding signal was 5.51 log2 enrichment (interaction score).

**Q.** “GGCUAGAACUAGUGGAUCCCCCGGCGCCCGGCGGCUCGAGCCCGGGUAAGUGUAAAUUGUCUGCAUGCCGCCGGGCGCCAUGCCUGCAGGUCGACUCUAGAAAACAUG” was tested. Which binding signal (PUM1 PUF domain R1-KLC) did it give?
**A.** Its binding signal is 5.07 log2 enrichment (interaction score).

**Q.** Which binding signal (PUM1 PUF domain R7-ENR) does the source give for “GGCUAGAACUAGUGGAUCCCCCGGCGCCCGGCGGCUCGAGCCCGGGUAAGUCUAAAUAGUCUGCAUGCCGCCGGGCGCCAUGCCUGCAGGUCGACUCUAGAAAACAUG” here?
**A.** Its binding signal is 3.14 log2 enrichment (interaction score).

**Q.** “GGCUAGAACUAGUGGAUCCCCCGGCGCCCGGCGGCUCGAGCCCGGGUAAGCGUAAAUAGUCUGCAUGCCGCCGGGCGCCAUGCCUGCAGGUCGACUCUAGAAAACAUG” was tested. Which binding signal (PUM1 PUF domain R8-KYK) did it give?
**A.** The binding signal was 3.86 log2 enrichment (interaction score).

**Q.** And the binding signal (PUM1 PUF domain R8-GHR)?
**A.** The binding signal was 3.27 log2 enrichment (interaction score).

**Q.** And the binding signal (PUM1 PUF domain R8-RYW)?
**A.** The binding signal was 5.69 log2 enrichment (interaction score).
